This is a sample that favours compounds with a hit; in the whole collection about 21% have one here.
HCMV inh – blocks human cytomegalovirus replication | AID 1259415 | activity change, negative = inhibition, % at 57.5 µM | 4.5% of 410,000 active | HFF cells, HCMV-luciferase reporter, 72 h; stronger effect = lower value; in the data active = activity change below about -60%; inconclusive = no clear call, values can overlap the other calls; inactive = above about -39%
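Inhibition of viral replication was scored as loss of reporter luminescence in HFFs infected with HCMV-luciferase (MOI 1 PFU/cell) for 72 h; compounds tested at 2 doses, normalized to buffer and Salinomycin controls.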
CHX counter – counter-screen for Shiga toxin inhibitors: cycloheximide protein synthesis inhibition; cell reporter, cycloheximide protein synthesis inhibition counterscreen; max response, %; 12% of 300,000 active; in the data active = max response mostly above about 13%, no sharp cut-off; inactive = mostly below about 14%; note: read at 38.3 µM for the half of the compounds with a filed dose
Pf growth 96h – P. falciparum growth inhibition at 96 hour, primary screen for plastid delayed-death inhibitors; AID 504834; Potency, µM (top dose mostly 28.7 µM), usual class: inhibitors; 6.9% of 320,000 active; P. falciparum luciferase reporter growth, 96 h
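Plates of compound plus infected erythrocytes (2% hematocrit, 0.05% parasitemia final) incubate 96 hours, 37 C, 5% CO2. Detection reagent added; reduced luminescence from the parasites' luciferase reporter flags inhibition.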
Pf growth 48h – P. falciparum growth inhibition at 48 hours (one generation) | Potency, µM (titrated, usually from 28.7 µM), most hits filed as inhibitors | 5.9% of 310,000 active | P. falciparum luciferase growth in erythrocytes, 48 h
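Parasite viability was followed by luminescence of a genomically integrated firefly luciferase. Cultures held 0.1% parasitemia at 2% hematocrit (final), incubated under 5% CO2 at 37 C.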
Shiga inhibitor – inhibitors of Shiga toxin in Vero cells; 9.2% of 290,000 active; Vero cells, Shiga toxin protein synthesis inhibition reporter; inhibition, % at 38.7 µM; in the data active = inhibition mostly above about 28%, no sharp cut-off; inactive = mostly below about 43%
HCV inhibitor – inhibitors of hepatitis C virus infection | Potency, µM (top dose mostly 41.8 µM), most hits filed as inhibitors | 3.4% of 340,000 active | AID 651820 | Huh7.5.1 HCVcc-Cre infection, luciferase reporter, 44 h
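Reporter virus HCVcc-Cre (~0.5 moi) infects cells exposed to compound; seeding density 1,000 cells/well with 4 h settling beforehand. Luminescence, 15 sec read, taken 44 h post-infection following a 15 min RT substrate incubation.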
Hits are given with their value; – = inactive; ? = inconclusive; · = no result given. Unless noted, calls come from the whole dose curve; as a rule, active = well fitted inhibition curve with a large enough effect; inconclusive = small, poorly fitted or top-dose-only effect, or another doubt; inactive = no such curve, though single readings can be large or run the other way.

SMILES | HCMV inh | CHX counter | Pf growth 96h | Pf growth 48h | Shiga inhibitor | HCV inhibitor
Cc1ccc(N(CC(=O)NCc2ccccc2)C(=O)c2csnn2)cc1 | – | – | – | – | – | –
O=S(=O)(c1cc(Cl)ccc1Cl)n1cccn1 | ? | – | ? | – | – | –
CCOc1cccc(CN2CCCC(N3CCc4ccccc4C3)C2)c1O (stereo unspecified) | – | – | – | 1.7µM | – | –
CCOc1cc(C(=O)Nc2ccc3c(c2)OCO3)ccc1OCCOc1ccccc1Cl | – | – | – | – | – | –
COc1ccc(S(=O)(=O)N2CCCCCC2)cc1C(=O)N(C)Cc1ccc(Cl)cc1Cl | – | · | ? | ? | · | 11µM
C/C(CC(C)(C)C1CCCCC1)=N\NC(N)=S | -88 | – | 2.9µM | · | – | 2.8µM
COc1cccc(NC(=O)NCCc2ccc(Cl)cc2)c1 | – | 24.3 | – | ? | – | –
Cc1ccc2cc(F)ccc2n1 | – | · | · | · | · | ·
COc1ccc(/C(C)=N/NC(=O)OC(C)(C)C)cc1[N+](=O)[O-] | – | 22 | ? | – | 79 | –
COc1ccccc1Nc1nn2c(=O)c3ccc(C(=O)NCCC4=CCCCC4)cc3nc2s1 | -105.5 | · | · | · | · | ·
Cc1cccc(N(C(=O)c2csnn2)C(C(=O)NC2CCCCC2)c2ccccn2)c1C (stereo unspecified) | – | – | – | – | – | ?
CC(CC(=O)NCCc1ccc(F)cc1)c1ccccc1 (stereo unspecified) | – | 25 | ? | – | – | –
COC(=O)CSc1nnc(-c2ccc(OC)c(OC)c2)o1 | – | – | – | – | – | –
CC(=O)c1c(N2CCOCC2)[nH]c(-c2ccccc2)nc1=S | – | – | ? | – | – | –
CCOc1cc(/C=N/Nc2nc(-c3cccs3)c(NC(C)=O)s2)ccc1O | – | 20 | ? | ? | – | ?
COC(=O)c1cccc(NC(=O)c2cnn(C)c2)c1 | – | · | · | · | · | –
N#Cc1nc(-c2cccc3ccccc23)oc1NCCN1CCCCC1 | – | – | · | ? | – | 11.2µM
CC(=O)N/C(=C\c1ccccc1)C(=O)OCCCOC(=O)/C(=C/c1ccccc1)NC(C)=O | – | – | – | – | – | –
CCN(CC)c1ccc(S(=O)(=O)N2CCOCC2)cc1NC(=O)Cn1nc(C)c([N+](=O)[O-])c1C | – | · | 12µM | ? | · | –
COc1ccc(NC(=O)CCc2nnc3ccc(N4CCN(c5cccc(OC)c5)CC4)nn23)cc1 | ? | – | 0.33µM | 12µM | – | –
O=C(CS(=O)(=O)c1cn(Cc2ccccc2Cl)c2ccccc12)N1CCOCC1 | – | – | – | – | – | –
O=C(Cn1c(=O)oc2cc(S(=O)(=O)NCc3ccccc3)ccc21)Nc1cccc(F)c1 | – | · | · | · | · | ·
O=C(Nc1ccc(Cl)cc1)Nc1nnc(Cc2ccc([N+](=O)[O-])cc2)s1 | – | – | ? | – | – | –
CCOc1cc(/C=C2\C(=N)N3N=C(CC)SC3=NC2=O)ccc1OCCOc1ccc(NC(C)=O)cc1 | – | – | 2.6µM | ? | – | –
CCCc1cc(C(=O)NC2CCCC2)no1 | – | 40.6 | – | – | 86.0 | –
O=C(c1cccc(Br)c1)N1CCN(S(=O)(=O)N2CCCCCC2)CC1 | – | – | – | – | – | ·
CN(C(=O)C1CCC(=O)N(Cc2cccc(F)c2)C1)C1CCCCC1 (stereo unspecified) | – | 87 | – | – | 121 | –
O=P1(O)OP(=O)(O)OP(=O)(O)O1.[Al] | · | – | · | · | – | ·
C/C(=N\NC(=O)c1c[nH]c2ccccc12)c1ccc(C)o1 | – | – | 0.93µM | · | – | ?
